# Where “and” joins values, the source holds several entries; their conditions need not be identical. Identical values can stand only once. Screen size: about 150,000 compounds; about 540 (0.36%) showed an effect of 50% or more. For the sample, strong results were picked, then their nearest neighbours and some compounds at random.
# Test system: Plasmodium falciparum
# Experiment: Primary screen in NF54 nanoGlo assay, in single point, at 2uM, 72h; a lower Z score goes with more inhibition
# Assay type: functional, Erythrocyte
# Conditions: timepoint 72 hour
Structure (SMILES),% Inhibition,Z score,% Inhibition (2 µM)
CN1CCO[C@@H](CNc2ncnc3c2cnn3-c2ccccc2F)C1,-1%,0.08,–
Oc1ccccc1CNc1cccc2c[nH]nc12,-4%,0.68,–
CCN1CCN(CCN2CC3(CCN(Cc4ccccc4C#N)CC3)OC2=O)CC1,2%,-0.49,–
CCc1cc(=O)[nH]c(-n2nc(C3CC3)cc2NC(=O)C2CCCCC2)n1,86%,-14.68,–
Fc1ccccc1N1CCN(C2CCN(Cc3c[nH]c4ccccc34)CC2)CC1,67%,-0.71,–
CCc1cccc(NC(=O)Cn2ccc3ccc(-c4nnc(C)o4)cc32)c1,78%,-9.29,–
Cc1nonc1CC(=O)NCCCn1ccnn1,-4%,0.49,–
c1ccc2[nH]c(C3CCN(c4nn5cnnc5c5ccccc45)CC3)nc2c1,-15%,2.33,–
COCC(=O)Nc1cc(C)nn1-c1nc2c(c(=O)[nH]1)CCC2,1%,-0.17,–
Cc1c(C(=O)O)nn(-c2ccc(F)cc2)c1Oc1ccc(NC(=O)CC(C)C)cc1S(=O)(=O)NCC(C)C,-16%,1.93,–
CCc1cc(N2CCCO2)nc(-c2ccncc2)n1,1%,-0.06,–
CC(C)N(CC1CCC1)C(=O)NC1CCC(Oc2cnccn2)CC1 (configuration not stated),29%,-3.26,–
CCN(Cc1csc(C)n1)C[C@H]1CCCCO1,2%,-0.27,–
COC[C@H](NCCc1cc(F)cc2c1OCOC2)C1CC1,63%,-8.98,–
C[C@H]1CCN(C(=O)c2cccc3c2CCCN3)[C@@H](C)C1,12%,-1.41,–
Cc1csc(NC(=O)c2cc(-c3ccccc3)on2)n1,-6%,1.01,–
COc1cc([C@H](CC(=O)NC2CCN(Cc3ccccc3)CC2)N2Cc3ccccc3C2=O)cc(OC)c1OC,68%,-9.85,–
CC1(C(=O)N2CC3CCCCC3C2)CCCC1 (configuration not stated),-24%,2.4,–
Cc1nc2cc(NC(=O)c3ccccn3)ccc2o1,11%,-1.99,–
Cc1nn(-c2nc3ccccc3[nH]2)c2c1[C@@H](c1ccc(Cl)c(Cl)c1)CC(=O)N2,14%,-1.74,–
O=C(Nc1cnc(-n2ccnc2)nc1)c1ccc(F)cc1,-18%,2.84,–

Structure (SMILES),% Inhibition,Z score,% Inhibition (2 µM)
Cc1nn(-c2ccccn2)c(O)c1C(c1ccccc1)c1c(C)nn(-c2ccccn2)c1O,96%,-9.38,–
CCNc1nc(C)cc(Nc2ccc(NS(=O)(=O)c3c(C)noc3C)cc2)n1,86%,-8.65,–
COc1ccc(F)cc1S(=O)(=O)N1CCc2ncncc2C1,-3%,0.62,–
CC1(C)CN(Cc2nnc(C3CC3)o2)CCN1Cc1ccccc1,-3%,0.43,–
CNc1nc(N2CCOCC2)nc2ccccc12,2%,-0.34,–
COc1cccc(C(=O)C[n+]2cc(-c3ccc(Br)cc3)n(C)c2N)c1,35%,-0.41,–
Cn1cccc1CNc1nnc([C@@H]2CCCO2)o1,-5%,0.81,–
CC(C)(C)n1nc2nc(NCCN3CCCCC3)nc(-c3ccc(F)c(Cl)c3)c2c1N,75%,-7.01,–
O=C(c1cccs1)N(Cc1ccccn1)c1nc2ccccc2s1,4%,-0.46,–
NC1CC(c2cc(N3CCCCCCCC3)ncn2)C1 (configuration not stated),-23%,2.99,–
CCc1nn(C)c(OC)c1CNC(=O)N[C@@H]1Cc2ccccc2[C@H]1O,-13%,1.27,–
Cc1ccsc1CN(Cc1cccnc1)CC(C)C,-9%,0.87,–
Cc1ccc(CN2CCN(CC(=O)Nc3cc(C)on3)C(=O)C2=O)cc1,0%,-0.03,–
Cn1nccc1NC(=O)Cn1ncc2cc(-c3cccc4cccnc34)ccc21,0%,-0.05,–
COC[C@H]1CN(C)CC12CCN(C(=O)Cc1ccc(Cl)cc1)CC2,9%,-1.07,–
CCn1nccc1-c1cnc2nc(C)nn2c1,-6%,0.88,–
CCc1cc(N2CCN(CCc3ccccc3)C(=O)C2)ncn1,-15%,2,–
CCn1c(CN[C@H](c2ccccc2)c2cccs2)nc2cc(S(=O)(=O)N3CCCCC3)ccc21,14%,-1.61,–
O=C(C[C@H](n1cccn1)C(F)(F)F)N1CCN(C2CC2)c2ccc(Cl)cc21,-2%,0.26,–
COc1cc2ccc1OCC(=O)N[C@@H](C)C(=O)N(C)CCCCN(C(=O)c1cc(Cl)cn1C)CCCNC2=O,-24%,3.05,–
Cc1ccc2c(c1)c(-c1ccccc1)c(-c1ccccc1)n2C[C@@H](O)CNCCCO,1%,-0.17,–

Structure (SMILES),% Inhibition,Z score,% Inhibition (2 µM)
CCC(=O)NCc1nc2c(n1C)CN(C(=O)c1ccc(CC)cc1)CC2,2%,-0.2,–
O=C1N[C@H]2CC[C@@H]1CN(C(=O)c1cccc(-c3ccc4nccc(O)c4c3)c1)C2,-3%,0.64,–
Cc1ccc(NC(=O)Cc2nnc(-c3ccc4ncccc4c3)o2)c(Cl)c1,-6%,0.57,–
CNC(=O)c1ccc(NC2CC3CC3C2)nn1 (configuration not stated),6%,-0.99,–
CCOC(=O)C1CCCN(C2CCN(C(=O)CCC3(Cc4ccc(C)cc4)CCC(=O)N3)CC2)C1 (configuration not stated),-5%,0.68,–
Cc1ccc(-c2cn[nH]c2[C@H]2CCCN(C(=O)c3[nH]cnc3C)C2)cc1,-5%,0.87,–
COC(=O)Nc1nc(-c2ccccc2)c(-c2nccc(OCC(F)(F)F)c2C)s1,30%,-3.82,–
CCCc1nnsc1C(=O)N1CCc2nc(NC(=O)OCC)sc2C1,-5%,1.08,–
COCCN(CCOC)C(=O)c1cnn(C)c1,-6%,0.88,–
Cc1noc(C)c1C(=O)N1CCC[C@H](Oc2ncc(Cl)cn2)C1,-3%,0.45,–
CCc1noc(C)c1C(=O)Nc1sc2c(c1C(N)=O)CCCCC2,-23%,2.07,–
O=C(NCCCc1ccccc1)c1ccc(CN2C(=O)CCn3nccc32)cc1,58%,-2.28,–
Cc1ccc(S(=O)(=O)N2CCN(C(=O)NCc3nccn3C)CC2)cc1,-12%,2.31,–
CCc1nc(CCNC(=O)Cc2sc(N)nc2C)no1,-22%,2.33,–
O=C(CC(c1ccccc1)c1ccccc1)N1CC(=O)N2CCc3ccccc3[C@@H]2C1,39%,-5.29,–
O=C(c1cccc2cc[nH]c12)N1C[C@@H]2[C@H](C1)[C@H]1CC[C@@H]2O1,18%,-1.92,–
CC(NCCn1cccn1)C(=O)N1c2ccccc2CC1C (configuration not stated),62%,1.55,–
CC(CNC(=O)N(C)CCc1cccs1)N1CCOCC1C (configuration not stated),5%,-0.94,–
C[C@H](CCO)NCc1sccc1Cl,5%,-0.62,–
Cc1nc(C)c(C(=O)OCc2cccc3cccnc23)s1,-18%,3.51,–
CCOc1cc(Cl)ccc1C(=O)NC1CCN(C[C@H]2CCOC2)CC1,38%,-0.42,–

Structure (SMILES),% Inhibition,Z score,% Inhibition (2 µM)
Cc1nn(-c2nc3ccccc3[nH]2)c(O)c1Cc1ccccc1,63%,-1.65,–
CNC(=O)[C@@H]1C[C@H](NCc2cc(OC)c(OC)c(OC)c2)CN1CC(c1ccccc1)c1ccccc1,54%,-11.4,–
Cc1nc(NC(=O)CC2=CCCCC2)n(C)n1,5%,-0.53,–
COc1cccc(-c2nc(C)c(C(=O)Nc3n[nH]c(CC(C)C)n3)s2)c1,–,–,82% and 77%
CCOC(=O)c1cc2n(n1)C[C@@](C)(C(=O)NCCC(C)C)N(c1ccc(C)c(C)c1)C2=O,-6%,0.75,–
CCOC(=O)c1n[nH]cc1CNCc1cccnc1N(C)C,4%,-0.61,–
Cc1cc(=O)n(CC(=O)N2CCCC[C@@H]2CCc2ccccc2)nc1C,-18%,3.31,–
CCC1(N2CCOCC2)CCN(c2ncc(C(F)(F)F)s2)CC1,12%,-1.55,–
Nc1ccnc2c(-c3ccncc3)cccc12,-2%,0.26,–
CCn1c(=O)sc2cc(NC(=O)c3ccc(C)cc3)ccc21,5%,-0.91,–
COc1ccc(Nc2nnc(-c3ccc(NC(=O)C(=O)NCCCn4ccnc4)cc3)s2)cc1,66%,-7.06,–
Cc1ccc(-n2nc(C)cc2NS(=O)(=O)c2c(C)nn(C(C)C)c2C)nn1,-9%,1.42,–
O=C(Cn1ncn2nc(-c3ccccc3)cc2c1=O)N1CCCCC1,-20%,1.75,–
CNC(=O)[C@H](CNC(=O)c1ccc(=O)[nH]n1)Cc1ccc(F)cc1C,-8%,1.4,–
CC1CC(Nc2ncnc3cc(Br)ccc23)CCN1C (configuration not stated),97%,-8.72,–
Cc1nc2ccccn2c(=O)c1CCN[C@@H](C)c1cccc(-n2cccn2)c1,0%,0.05,–
C[C@@H](O)[C@@H]1NC(=O)[C@@H](Cc2c[nH]c3ccccc23)NC1=O,5%,-1.07,–
CN1CCN(S(=O)(=O)N2CCN(Cc3cccn3C)CC2)CC1,7%,-0.7,–
O=c1[nH]c2cc(Br)c(S(=O)(=O)Nc3cccnc3)cc2[nH]1,3%,-0.54,–
O=C(C[n+]1nc(-c2n[n+](CC(=O)c3ccccc3)c3n2CCCCC3)n2c1CCCCC2)c1ccccc1,6%,-1.08,–
C[C@H]1CN2C=NC(N3CCN(C(=O)c4ccccc4)CC3)=CC2=N1,-3%,0.63,–

# Reference: ChEMBL document CHEMBL4888484, “Replenishing the malaria drug discovery pipeline: Screening and hit evaluation of the MMV Hit Generation Library 1 (HGL1) against asexual blood stage Plasmodium falciparum ,using a nano luciferase reporter read-out” (2022)
